We go through 5 molecules from the supplement of paper PMC10105736.

Holding throughout (test): MAPPIT interaction score (arbitrary units); higher = stronger binary interaction signal, active = hit call of the paper
One assay concerns the target CG10026. The following applies: MAPPIT configuration: N-N; pair source set: Finley_Y2H.
The next assay has as its target CG10444. The following applies: MAPPIT configuration: N-C; pair source set: screen_3.
The target in the next assay is CG10465. The following applies: MAPPIT configuration: N-N; pair source set: Curagen_high_conf.
For the next assay, the target named is CG10013. As to conditions: MAPPIT configuration: N-N; pair source set: DPIM.
The target of the next assay is CG10336. The following applies: MAPPIT configuration: N-C; pair source set: screen_3.
For another assay, the target named is Gint3. The following applies: MAPPIT configuration: N-N; pair source set: Lit-BM-16.
In another assay the target is ZnT63C. The following applies: MAPPIT configuration: N-N; pair source set: DPIM.

A number with no mark means an inactive call.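 Rule for the calls: active = MAPPIT score above the 99th percentile of random reference set scores in the same batch; inactive = at or below it.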
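Note: HEK293T cells with Epo stimulation, STAT-responsive firefly luciferase reporter, fold induction versus unstimulated cells divided by the larger fold induction of two negative controls lacking either bait or prey.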

B1: CG7218 (protein)
chain: MNATLNSAGGKRQLRFRGDVTGSRVEELHHQQQEEQKQKAPLAQDDVAATPTATPAAGSAQQRLQSGTAETCTNTFYDFFKVEMTRGYMLEHDEERYSARRQKIYSFMRIPRDLERFMVYGIMQCADSFLYIHTFLPVRFVMAVWALVSRTVARIFRLRSSGQRLLSPAEICDLLKGVIWMTVTLIMLLVDTNRVYHIIKSQSIIKLYIFYNMLEVGDRLLSAFGQDTIDALFWTATEPKNSKREHFGVLTHVLFTLIYVFLHSGLIMFQATCLNVAVNSNNKGLLTIMISNNFVELKGSVFKKFDKNNLFQLTCSDVRERFHLSVLLFIVVIQTMKEFDWSITQFCVMLPDCFAVLFTEILIDWVKHAFITRFNELPESIYREYTTSLAYDMTQTRQKHAFSDHSDLVARRMGFIPFPLAVVLIKAIYTAVSFENLAAWLLFLLAYLFAMGLRICLTICALGKACKLMKEHQTERNSSTPSSMTNVPVIGAAAPVSAAATGGQNHNNNNNNNNNSISIGSKPAQVTTLLTPPSAGHLDVSKNFSRTSIASTSTPKKAVSEQELDVTNSLELGATALFSNSDVDLDDVCLNEQVTNTNTSSAVQEVYQEQDLVRSQPDLMLLNNSGDGVTSAKAKKATQRLPKRTHKRSESEPGMPSMVEKGGAAGIAGGNQTTQL
Consider B1, for which the MAPPIT interaction score with CG10026 was 1.47.

B2: IM18 (protein)
chain: MKLIALCCLLLLGLLGFLAAPGVASPSRHTGPGNGSGSGAGSGNPFRSPSSQQRPLYYDAPIGKPSKTMYA
In the case of B2, in the assay with CG10444, the MAPPIT interaction score is 0.79.

B3: AnxB11 (protein)
chain: MYPFGSGMPSHPPTSTNHHEPPRAPFGAGWVPPMQQNSPYPPPSQPHPHSQPSSQMHPQQHQQYPGGAPAPYPPMSAPYPSAAPSYPPYPTSNPYPAQYAPPAHNHYQQPSVSNSPYPADRGYTPAMTAGYDAGYGYGNGQGHGQGHGHGQGHGHGHGQGHEYGHGYGQGYGHGQGHGNGQGHAHRSLPAHREGTPTVVPAANFDAVKDAHDLRKAMKGFGTDEDALINIICRRSNEQRQEIQRQFKTHFGKDLIEDIKSETSGNFEKLLVGLLRPIVDYYCAELNDAMAGLGTDEEVLIEILCTLSNMEINTIKNQYLRLYGAHLESELKSETSGNFKRLLTSLCTAARDESGRVDPVAAKNDARELLKAGELRVGTDESMFNMILCQRNYQQLKLIFQEYEGMTGHSLEKAIKKEFSGDVMEGLIAIYRCVTNKAEYFASRLHKAMAGIGTNDTQLIRVIITRSEIDMTDIKVAFERLYGKSLKSWIKGDTSGHYKHALYALVGEQRSS
For B3, the MAPPIT interaction score with CG10465 was 0.12.

B4: Ns1 (protein)
chain: MALKRLKTKKSKRLTGRLKHKIEKKVRDHNKKERRAAKKNPKKGSKKQKLIQIPNICPFKDDILKEVEEAKQRQEAERLARREAFKAEREQNKFKTLESMVEDADMRSTVHGIMHENDAQDQDEKKYKNAVTKEQSLKQYFKEFRKVIENADVVLEVVDARDPLGTRCNEVERAVRGAPGNKRLVLVLNKADLVPRENLNNWIKYFRRSGPVTAFKASTQDQANRLGRRKLREMKTEKAMQGSVCIGAELLMSMLGNYCRNKGIKTSIRVGVVGIPNVGKSSIINSLTRGRSCMVGSTPGVTKSMQEVELDSKIKLIDCPGIVFTSGGENSHAVLKNAQRVGDVKDPFTIAESVLKRASKEYFCTMYDITNYDTFEEFFAKKAARMGKFLKKGVPDVVAAARSVLNDWNTGKIKYCTQPPEVQEGQSVHISASIVHSEAREFDVENFESMETEILEHCAVKTDDIMEITSTGPLEIRQPREEAEPADKITASLVIDEKEKPAKGRKRKLDEEKEKVDPSLLLEENQSLNKGIKQMQKLKKKQNVRNEKKISKITDVLDSFSLGPSSSKAEKYDFDEDYVIE
With B4, the MAPPIT interaction score in the assay with CG10013 is -0.155.

B5: TER94 (protein)
chain: MADSKGEDLATAILKRKDRPNRLIVEEAQNDDNSVVSLSQAKMDELQLFRGDTVILKGKRRKETVCIVLSDDTCPDEKIRMNRVVRNNLCVHLSDVVSVQSCPDVKYGKRVRILPIDESTEGVTGNLFEIYLKPYFLEAYRPIHMGDNFIVRAAMRPIEFKVVLTDPEPYCIVAPETVIFCDGDPIKREEEEESLNAVGYDDIGGCRKQLAQIKEMVELPLRHPSLFKAIGVKPPRGILMYGPPGTGKTLIARAVANETGAFFFLINGPEIMSKLAGESESNLRKAFEEAEKNSPAIIFIDEIDAIAPKRDKTHGEVERRIVSQLLTLMDGMKKSSHLIVMAATNRPNSIDPALRRFGRFDREIDIGIPDATGRLEVLRIHTKNMKLHDDVDLEQIAAESHGHVGADLASLCSEAALQQIREKMDLIDLEDDKIDAEVLASLAVTMENFRYAMTKSSPSALRETVVEVPNTTWTDIGGLESVKKELQELVQYPVEHPDKFLKFGMQPSRGVLFYGPPGCGKTLLAKAIANECQANFISVKGPELLTMWFGESEANVRDIFDKARSAAPCVLFFDELDSIAKARGGNVGDAGGAADRVINQILTEMDGMGAKKNVFIIGATNRPDIIDPAILRPGRLDQLIYIPLPDDKSREAILKANLRKSPLAKEVDLTYIAKVTQGFSGADLTEICQRACKLAIRQAIEAEIRREKERAENQNSAMDMDEDDPVPEITSAHFEEAMKFARRSVSDNDIRKYEMFAQTLQQSRGFGQNFRFPGQTGNTSGSGNNLPVNSPGDNGDDDLYS
For B5, the MAPPIT interaction score was 2.12 with CG10336, 1.48 with Gint3 and -0.374 with ZnT63C.
